39 compounds from PubChem BioAssay AID489008 (National Center for Advancing Translational Sciences (NCATS), 2010) can be followed below.

Records with an inconclusive call do not appear. Calls of active or inactive are those of the source. Calls follow the shape of the dose curve; as a rule, active = well fitted inhibition curve with a large enough effect; inconclusive = small, poorly fitted or top-dose-only effect; inactive = flat fitted curve, though single readings scatter.
Potency is read from the fitted curve at half-maximal effect.

Ferritin light chain (Equus caballus), sequence (P02791 2-175 limits assumed): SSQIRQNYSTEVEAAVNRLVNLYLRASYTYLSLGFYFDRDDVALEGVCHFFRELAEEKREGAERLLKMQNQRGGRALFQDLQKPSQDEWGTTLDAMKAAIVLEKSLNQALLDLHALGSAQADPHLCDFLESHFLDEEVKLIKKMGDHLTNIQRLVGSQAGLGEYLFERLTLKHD

The target in this assay is Ferritin light chain (Equus caballus) (UniProt P02791). Briefly: Confirmation Assay for Identification of Novel General Anesthetics. Also: nearly all actives have a fitted effect of over 40% in size. The following applies: apoferritin 1-aminoanthracene fluorescence displacement. The gist of the method:
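Competitive displacement of profluorescent 1-aminoanthracene from 10 uM horse-spleen apoferritin in 50% saturated 1-AMA/PBS; 10 min RT, fluorescence Ex 380/Em 535. Normalized to free 1-AMA and complex; four-parameter Hill fit.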
For the compound `Cc1ccc(CNc2ccc(CNc3ncn[nH]3)cc2)cc1`, the Potency was 20 µM (active).
For `CC(C)(C)CC(=O)Nc1ccc(Nc2ccccc2)cc1` the value was 17.8 µM (active).
On to `Cc1c(Br)cc(C(=O)N2CCCCCC2)c(C)c1C`, for which the Potency was 17.8 µM (active).
Take `Cc1cccc(N(C(=O)Nc2ccccc2)C2=NCC(C)S2)c1` (centres undefined): the Potency was 25.1 µM (active).
For `CC1Cc2ccccc2N1C(=O)COC(=O)c1cccnc1Cl` (centres undefined), the Potency was 15.8 µM (active).
Take `Cc1cc(C)cc(C(=O)N2CCCCCC2)c1`: the Potency was 20 µM (active).
With `CC(C)CCOc1ccc(C2N=C(N)Nc3nc4ccccc4n32)cc1` (centres undefined), the Potency is 12.6 µM (active).
In the case of `COc1cc(C(=O)O[C@@H]2CC3CC[C@]2(C)C3(C)C)ccc1O`, the Potency is 14.1 µM (active).
In the case of `CN(CC(=O)Nc1ccccc1Cl)C1CCCCC1`, the Potency was 15.8 µM (active).
Take `N#CC(Nc1ccccc1)c1ccccc1OCc1ccccc1` (centres undefined): the Potency is 35.5 µM (active).
For the compound `N/C(Cc1ccc(Cl)cc1)=N\OC(=O)c1cccc2ccccc12`, the Potency was 8.91 µM (active).
For `O=c1cc(C23CC4CC(CC(C4)C2)C3)[nH][nH]1` the value was 12.6 µM (active).
Turning to `O=C(COC(=O)c1cccs1)NC12CC3CC(CC(C3)C1)C2`, the Potency is 11.2 µM (active).
For `Cc1ccc(-c2ccc(=O)n(CC(=O)NCCC(C)C)n2)cc1` the value was 5.01 µM (active).
Then `Cc1ccccc1OCC(=O)N1CCCc2ccccc21`, with 17.8 µM (active).
As to `O=C(NC1C2CC3CC(C2)CC1C3)c1ccc2c(c1)OCO2` (centres undefined), the Potency is 28.2 µM (active).
As for `Oc1ccc(Cc2ncc(C(F)(F)F)cc2Cl)cc1`, the Potency was 15.8 µM (active).
For the compound `CC1(c2ccc(NC(=O)c3ccccc3F)cc2)CC1(Cl)Cl` (centres undefined), the Potency is 12.6 µM (active).
As for `Cc1ccccc1Nc1cccc2nonc12`, the Potency was 20 µM (active).
For the compound `CC1=CCC2C(=O)N(c3ccc(C)cc3)C(=O)C2C1` (centres undefined), the Potency is 10 µM (active).
For `C=C(C)C(=O)OC1(C(F)(F)F)Oc2cc(C)ccc2NC1=O` (centres undefined) the value was 15.8 µM (active); for `CC1CCCN(C(=O)Nc2ccc(Br)cc2Cl)C1` (centres undefined), 28.2 µM (active).
In the case of `O=[N+]([O-])c1ccc(CNc2cccc(Cl)c2)s1`, the Potency was 15.8 µM (active).
Then `Oc1ccc(NCc2cccc(OCc3ccccc3)c2)cc1`, with 15.8 µM (active); and `O=C(COC(=O)C(O)c1ccccc1)NC12CC3CC(CC(C3)C1)C2` (centres undefined), with 12.6 µM (active).
Regarding `Cc1cc(C)cc(OCc2nnc(SCC(=O)OC(C)C)o2)c1`, the Potency was 12.6 µM (active).
Regarding `O=C1CC2(CCCC2)CC(=O)N1c1ccccc1`, the Potency is 15.8 µM (active).
Consider `ON1C(c2ccc(Cl)cc2Cl)N(O)[C@H]2CCCC[C@H]21` (some centres undefined), for which the Potency was 7.94 µM (active).
Then `O=S(=O)(NCCC1=CCCCC1)c1ccc(F)cc1`, with 8.91 µM (active); and `COc1cccc(NC(=O)CN2C(=O)NC(C)(CCC(C)C)C2=O)c1` (centres undefined), with 17.8 µM (active).
For the compound `O=C(Cn1nc(-c2ccc(Cl)cc2)ccc1=O)NCC1CCCO1` (centres undefined), the Potency was 14.1 µM (active).
`O=c1c2ccccc2nnn1Cc1ccccc1Cl`: the Potency is 15.8 µM (active).
As for `Fc1ccccc1CNc1ccc(Cl)c(Cl)c1`, the Potency was 10 µM (active).
Then `Oc1cccc(Oc2ncc(C(F)(F)F)cc2Cl)c1`, with 7.94 µM (active); and `CCc1ccc(NC(=O)C2(C)Cc3ccccc3C(=O)O2)cc1` (centres undefined), with 31.6 µM (active); and `O=C(NC1CCCCCC1)C(=S)NCc1ccccc1`, with 11.2 µM (active).
`COc1cccc(NS(=O)(=O)c2ccc(Br)s2)c1`: the Potency is 15.8 µM (active).
On to `Cc1ccc(NC(=O)N2CCCCCC2)cc1`, for which the Potency is 12.6 µM (active).
As for `COCCCNC(=O)Cn1nc(-c2ccc(C)cc2)ccc1=O`, the Potency is 14.1 µM (active).
